Assay results published in the supplement of paper PMC8728848.
The sample as a whole holds a higher share of the strongest signals than the screen did.

Columns and labels:
Assay in all cases: glycan array binding signal (z-score within array); higher = stronger binding
Conditions in all cases: glycan notation: IUPAC condensed, linker removed
[1] = system: Fuc(a1-2)Gal(b1-4)[Fuc(a1-3)]GlcNAc(b1-2)Man(a1-3)[Fuc(a1-2)Gal(b1-4)[Fuc(a1-3)]GlcNAc(b1-2)Man(a1-6)]Man(b1-4)GlcNAc(b1-4)GlcNAc
Procedure, shortened: (§1)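 Glycan array data were curated from 3228 arrays in the Consortium for Functional Glycomics database and kept only where the protein sequence was available. Glycan names were converted to IUPAC-condensed notation, and columns mapping to the same glycan were averaged. The binding signal is a within-array Z-score, averaged across arrays of the same protein sequence at different concentrations or buffers and across linkers. Negative Z-scores can be read as non-binding.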

[2] = system: Fuc(a1-2)Gal(b1-4)[Fuc(a1-3)]GlcNAc(b1-3)GalNAc
Procedure, shortened: as §1

[3] = system: Fuc(a1-2)[Gal(a1-3)]Gal(b1-4)GlcNAc
Procedure, shortened: as §1

[4] = system: Fuc(a1-2)Gal(b1-4)GlcNAc(b1-3)[Fuc(a1-3)[Gal(b1-4)]GlcNAc(b1-6)]Gal(b1-4)Glc
Procedure, shortened: as §1

[5] = system: Fuc(a1-2)Gal(b1-4)[Fuc(a1-3)]GlcNAc
Procedure, shortened: as §1

Fuc(a1-2)Gal6S(b1-4)Glc = system: Fuc(a1-2)Gal6S(b1-4)Glc
Procedure, shortened: as §1

[6] = system: Fuc(a1-2)[Gal(a1-3)]Gal(b1-3)GalNAc
Procedure, shortened: as §1

[7] = system: Fuc(a1-2)Gal(b1-4)GlcNAc(b1-6)GalNAc
Procedure, shortened: as §1

Fuc(a1-2)Gal(b1-4)GlcNAc = system: Fuc(a1-2)Gal(b1-4)GlcNAc
Procedure, shortened: as §1

[8] = system: Fuc(a1-2)[Gal(a1-3)]Gal(b1-3)GlcNAc(b1-6)GalNAc
Procedure, shortened: as §1

[9] = system: Fuc(a1-2)[Gal(a1-3)]Gal(b1-4)GlcNAc(b1-2)Man(a1-3)[Fuc(a1-2)[Gal(a1-3)]Gal(b1-4)GlcNAc(b1-2)Man(a1-6)]Man(b1-4)GlcNAc(b1-4)GlcNAc
Procedure, shortened: as §1

[10] = system: Fuc(a1-2)Gal6S(b1-4)Glc6S
Procedure, shortened: as §1

Fuc(a1-2)Gal = system: Fuc(a1-2)Gal
Procedure, shortened: as §1

[11] = system: Fuc(a1-2)[Gal(a1-3)]Gal(b1-3)GlcNAc
Procedure, shortened: as §1

[12] = system: Fuc(a1-2)Gal(b1-4)[Fuc(a1-3)]GlcNAc(b1-3)Gal(b1-4)[Fuc(a1-3)]GlcNAc
Procedure, shortened: as §1

[13] = system: Fuc(a1-2)Gal(b1-4)GlcNAc6S
Procedure, shortened: as §1

[14] = system: Fuc(a1-2)Gal(b1-4)GlcNAc(b1-3)[Fuc(a1-2)Gal(b1-4)GlcNAc(b1-6)]GalNAc
Procedure, shortened: as §1

[15] = system: Fuc(a1-2)Gal(b1-4)[Fuc(a1-3)]GlcNAc(b1-3)Gal(b1-4)[Fuc(a1-3)]GlcNAc(b1-3)Gal(b1-4)[Fuc(a1-3)]GlcNAc
Procedure, shortened: as §1

[16] = system: Fuc(a1-2)Gal6S(b1-3)GlcNAc
Procedure, shortened: as §1

[17] = system: Fuc(a1-2)[Gal(a1-3)]Gal(b1-3)GlcNAc(b1-3)GalNAc
Procedure, shortened: as §1

## SiiE (Salmonella typhimurium), A0A0H3NVH0
[1]
  glycan array binding signal (z-score): 2.43
[2]
  glycan array binding signal (z-score): 1.53
[3]
  glycan array binding signal (z-score): -0.344

## LcI (Legionella pneumophila)
[4]
  glycan array binding signal (z-score): -0.92
[5]
  glycan array binding signal (z-score): -0.561
Fuc(a1-2)Gal6S(b1-4)Glc
  glycan array binding signal (z-score): -0.438
[6]
  glycan array binding signal (z-score): -0.622

## Wza (Escherichia coli), P0A930
[7]
  glycan array binding signal (z-score): 0.01

## Epa22
Fuc(a1-2)Gal(b1-4)GlcNAc
  glycan array binding signal (z-score): 0.238
[8]
  glycan array binding signal (z-score): -0.605
[9]
  glycan array binding signal (z-score): -0.038

## Actinohivin (Actinomycete K97)
[10]
  glycan array binding signal (z-score): -0.121
Fuc(a1-2)Gal
  glycan array binding signal (z-score): -0.161
[11]
  glycan array binding signal (z-score): -0.173

## BambL (Burhholderia ambifaria), Q0B4G1
Fuc(a1-2)Gal(b1-4)GlcNAc
  glycan array binding signal (z-score): 3.81
[12]
  glycan array binding signal (z-score): 3.28
Fuc(a1-2)Gal
  glycan array binding signal (z-score): 5.01

## GspB (Streptococcus gordonii), Q939N5
[11]
  glycan array binding signal (z-score): -0.728

## SpGH101 (Streptococcus pneumoniae), Q8DR60
[13]
  glycan array binding signal (z-score): -0.166
[2]
  glycan array binding signal (z-score): 0.136
[5]
  glycan array binding signal (z-score): -0.183

## AgI/IIC123-GFP (Streptococcus mutans)
[14]
  glycan array binding signal (z-score): -0.365
[4]
  glycan array binding signal (z-score): 0.17
[15]
  glycan array binding signal (z-score): -0.094
[16]
  glycan array binding signal (z-score): 4.98
[17]
  glycan array binding signal (z-score): -0.567
